Measurements: the supplement of paper PMC8728848
The entries come from a sample that favours the strongest signals as a whole.

Experiments:
Test in all cases: glycan array binding signal (z-score within array); higher = stronger binding
Conditions in all cases: glycan notation: IUPAC condensed, linker removed
Fuc(a1-2)Gal = target: Fuc(a1-2)Gal
Outline: (§1)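 Glycan array data were curated from 3228 arrays in the Consortium for Functional Glycomics database and kept only where the protein sequence was available. Glycan names were converted to IUPAC-condensed notation, and columns mapping to the same glycan were averaged. The binding signal is a within-array Z-score, averaged across arrays of the same protein sequence at different concentrations or buffers and across linkers. Negative Z-scores can be read as non-binding.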

[1] = target: Fuc(a1-2)Gal(b1-4)GlcNAc(b1-2)Man(a1-3)[Fuc(a1-2)Gal(b1-4)GlcNAc(b1-2)Man(a1-6)]Man(b1-4)GlcNAc(b1-4)GlcNAc
Outline: as §1

[2] = target: Fuc(a1-2)Gal(b1-4)GlcNAc6S
Outline: as §1

[3] = target: Fuc(a1-2)[GalNAc(a1-3)]Gal
Outline: as §1

[4] = target: Fuc(a1-2)[GalNAc(a1-3)]Gal(b1-3)GalNAc(b1-3)Gal(a1-4)Gal(b1-4)Glc
Outline: as §1

[5] = target: Fuc(a1-2)[GalNAc(a1-3)]Gal(b1-4)GlcNAc(b1-2)Man(a1-3)[Fuc(a1-2)[GalNAc(a1-3)]Gal(b1-4)GlcNAc(b1-2)Man(a1-6)]Man(b1-4)GlcNAc(b1-4)GlcNAc
Outline: as §1

[6] = target: Fuc(a1-3)[Gal(b1-4)]GlcNAc(b1-3)GalNAc
Outline: as §1

[7] = target: Fuc(a1-3)[Gal(b1-4)]GlcNAc(b1-4)Gal(b1-4)[Fuc(a1-3)]GlcNAc(b1-4)Gal(b1-4)[Fuc(a1-3)]GlcNAc
Outline: as §1

[8] = target: Fuc(a1-3)[GalNAc(b1-4)]GlcNAc
Outline: as §1

[9] = target: Fuc(a1-3)[GalNAc(b1-4)]GlcNAc6S
Outline: as §1

[10] = target: Gal(a1-4)Gal(b1-4)GlcNAc(b1-3)Gal(b1-4)Glc
Outline: as §1

[11] = target: Gal(b1-4)GlcNAc(b1-2)Man(a1-6)[Man(a1-3)]Man(b1-4)GlcNAc(b1-4)GlcNAc
Outline: as §1

[12] = target: Gal(b1-4)GlcNAc(b1-3)[Gal(b1-4)GlcNAc(b1-6)]GalNAc
Outline: as §1

[13] = target: Gal(b1-4)GlcNAc(b1-6)Gal(b1-4)GlcNAc(b1-6)GalNAc
Outline: as §1

GalNAc4S6S(b1-4)GlcNAc = target: GalNAc4S6S(b1-4)GlcNAc
Outline: as §1

GalNAc6S(b1-4)GlcNAc = target: GalNAc6S(b1-4)GlcNAc
Outline: as §1

[14] = target: GlcNAc(a1-3)Gal(b1-4)GlcNAc
Outline: as §1

[15] = target: GlcNAc(a1-6)Gal(b1-4)GlcNAc
Outline: as §1

[16] = target: GlcNAc(b1-2)Man(a1-3)[GlcNAc(b1-2)Man(a1-6)]Man(b1-4)GlcNAc(b1-4)[Fuc(a1-6)]GlcNAc
Outline: as §1

[17] = target: GlcNAc(b1-3)Gal(b1-4)GlcNAc(b1-2)Man(a1-3)[GlcNAc(b1-3)Gal(b1-4)GlcNAc(b1-2)Man(a1-6)]Man(b1-4)GlcNAc(b1-4)[Fuc(a1-6)]GlcNAc
Outline: as §1

[18] = target: GlcNAc(b1-3)Gal(b1-4)GlcNAc(b1-3)Gal(b1-4)GlcNAc(b1-3)Gal(b1-4)GlcNAc(b1-3)Gal(b1-4)GlcNAc(b1-2)[GlcNAc(b1-3)Gal(b1-4)GlcNAc(b1-3)Gal(b1-4)GlcNAc(b1-3)Gal(b1-4)GlcNAc(b1-3)Gal(b1-4)GlcNAc(b1-6)]Man(a1-6)[GlcNAc(b1-3)Gal(b1-4)GlcNAc(b1-3)Gal(b1-4)GlcNAc(b1-3)Gal(b1-4)GlcNAc(b1-3)Gal(b1-4)GlcNAc(b1-2)Man(a1-3)]Man(b1-4)GlcNAc(b1-4)[Fuc(a1-6)]GlcNAc
Outline: as §1

[19] = target: GlcNAc(b1-3)Gal(b1-4)GlcNAc(b1-6)[GlcNAc(b1-3)]Gal(b1-4)GlcNAc
Outline: as §1

[20] = target: GlcNAc(b1-3)[GlcNAc(b1-6)]GlcNAc(b1-4)GlcNAc
Outline: as §1

GlcNAc(b1-4)GlcNAc = target: GlcNAc(b1-4)GlcNAc
Outline: as §1

[21] = target: Man(a1-2)Man(a1-3)[Man(a1-6)]Man(a1-6)[Man(a1-2)Man(a1-3)]Man(b1-4)GlcNAc(b1-4)GlcNAc
Outline: as §1

[22] = target: Man(a1-2)Man(a1-6)[Man(a1-3)]Man(a1-6)[Man(a1-2)Man(a1-2)Man(a1-3)]Man
Outline: as §1

[23] = target: Man(a1-2)Man(a1-6)[Man(a1-3)]Man(a1-6)[Man(a1-2)Man(a1-2)Man(a1-3)]Man(b1-4)GlcNAc(b1-4)GlcNAc
Outline: as §1

Man(a1-3)[Man(a1-6)]Man = target: Man(a1-3)[Man(a1-6)]Man
Outline: as §1

[24] = target: Man(a1-3)[Man(a1-6)]Man(a1-6)[Man(a1-2)Man(a1-3)]Man(b1-4)GlcNAc(b1-4)GlcNAc
Outline: as §1

[25] = target: Man(a1-3)[Man(a1-6)]Man(a1-6)[Man(a1-3)]Man
Outline: as §1

B1: HHA (Hippeastrum hybrid) (protein)
chain: MQQDCNLVLYDVDKPIWASNTGGLARDCHLNMQSDGNLVVYAPRNQVIWASNTQGENGNYVCILQKDRNVVIYGTARWATGTNIHGAGIVGVPGSAPQNTTAEMIKLVRKYLITK
glycan array binding signal (z-score) (Fuc(a1-2)Gal): -0.215 | glycan array binding signal (z-score) [1]: 0.036 | glycan array binding signal (z-score) [2]: -0.207 | glycan array binding signal (z-score) [3]: -0.21 | glycan array binding signal (z-score) [4]: -0.213 | glycan array binding signal (z-score) [5]: -0.159 | glycan array binding signal (z-score) [6]: -0.17 | glycan array binding signal (z-score) [7]: -0.255 | glycan array binding signal (z-score) [8]: -0.196 | glycan array binding signal (z-score) [9]: -0.214 | glycan array binding signal (z-score) [10]: -0.203 | glycan array binding signal (z-score) [11]: 3.97 | glycan array binding signal (z-score) [12]: -0.247 | glycan array binding signal (z-score) [13]: -0.191 | glycan array binding signal (z-score) (GalNAc4S6S(b1-4)GlcNAc): -0.218 | glycan array binding signal (z-score) (GalNAc6S(b1-4)GlcNAc): -0.209 | glycan array binding signal (z-score) [14]: -0.2 | glycan array binding signal (z-score) [15]: -0.203 | glycan array binding signal (z-score) [16]: -0.168 | glycan array binding signal (z-score) [17]: -0.147 | glycan array binding signal (z-score) [18]: -0.124 | glycan array binding signal (z-score) [19]: -0.185 | glycan array binding signal (z-score) [20]: -0.264 | glycan array binding signal (z-score) (GlcNAc(b1-4)GlcNAc): -0.211 | glycan array binding signal (z-score) [21]: 3.35 | glycan array binding signal (z-score) [22]: 2.72 | glycan array binding signal (z-score) [23]: 3.81 | glycan array binding signal (z-score) (Man(a1-3)[Man(a1-6)]Man): 5.62 | glycan array binding signal (z-score) [24]: 5.57 | glycan array binding signal (z-score) [25]: 5.35
